What follows are sequences tested against PUM1 PUF domain R4-NRV (Homo sapiens, UniProt Q14671 828-1176, H972R;Q975V) (assay: yeast three-hybrid, YBZ-1, SC-Leu-His + 0.5 mM 3-AT, 4 days). Settings: tags: N-Gal4 AD-HA kept; label: inside an RPR1-promoter hybrid RNA with tandem MS2 sites; ssRNA.
Outline: (§1)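 Repeat regions from input (SC-Leu) and selection (SC-Leu-His + 0.5 mM 3-AT) plates were PCR-amplified and Illumina-sequenced after four days of growth. The cells were strain YBZ-1 with a LexA–MS2 coat fusion and a HIS3 reporter, co-expressing Pumilio-1 PUF domain libraries and matching RNA elements from a centromeric plasmid. The interaction score is the log change in variant frequency from input to selection, taken in log2 with a pseudocount of 1 for absent variants.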
For “GGCUAGAACUAGUGGAUCCCCCGGCGCCCGGCGGCUCGAGCCCGGGUAAGUGUAAAUAGUCUGCAUGCCGCCGGGCGCCAUGCCUGCAGGUCGACUCUAGAAAACAUG”, the binding signal was 1.46 log2 enrichment (interaction score).
“GGCUAGAACUAGUGGAUCCCCCGGCGCCCGGCGGCUCGAGCCCGGGUAAGUGUACAUAGUCUGCAUGCCGCCGGGCGCCAUGCCUGCAGGUCGACUCUAGAAAACAUG” was tested, and the binding signal was 1.97 log2 enrichment (interaction score).
“GGCUAGAACUAGUGGAUCCCCCGGCGCCCGGCGGCUCGAGCCCGGGUAAGUGUAUAUAGUCUGCAUGCCGCCGGGCGCCAUGCCUGCAGGUCGACUCUAGAAAACAUG” was tested, and the binding signal was 2.52 log2 enrichment (interaction score).

These sequences were tested against PUM1 PUF domain R4-WGR (Homo sapiens, UniProt Q14671 828-1176, N971W;H972G;Q975R) in the same assay as above. Settings: tags: N-Gal4 AD-HA kept; label: inside an RPR1-promoter hybrid RNA with tandem MS2 sites; ssRNA.
Outline: as §1
With “GGCUAGAACUAGUGGAUCCCCCGGCGCCCGGCGGCUCGAGCCCGGGUAAGUGUAAAUAGUCUGCAUGCCGCCGGGCGCCAUGCCUGCAGGUCGACUCUAGAAAACAUG” the binding signal was 0.32 log2 enrichment (interaction score).
“GGCUAGAACUAGUGGAUCCCCCGGCGCCCGGCGGCUCGAGCCCGGGUAAGUGUACAUAGUCUGCAUGCCGCCGGGCGCCAUGCCUGCAGGUCGACUCUAGAAAACAUG” was tested, and the binding signal was 3.78 log2 enrichment (interaction score).
In the case of “GGCUAGAACUAGUGGAUCCCCCGGCGCCCGGCGGCUCGAGCCCGGGUAAGUGUAUAUAGUCUGCAUGCCGCCGGGCGCCAUGCCUGCAGGUCGACUCUAGAAAACAUG”, the binding signal is reported as 3.49 log2 enrichment (interaction score).

Reference: PMC8384837, “Expanding the binding specificity for RNA recognition by a PUF domain”
